# Beta cell apopt: beta cell apoptosis inhibition; 0.8% of 300,000 active; INS-1E cytokine-induced death, ATP luminescence, 48 h; percent of positive-control rescue, neutral wells zero; protection from apoptosis, % (concentration not given with the values);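 active = Every replicate reaches about 75%, or at least half do and their mean reaches it too, limit read from the data; inconclusive = At least half of replicates reach the limit but their mean does not; inactive = Under half of replicates reach the limit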;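 note: 0% = cytokine-treated negative control wells and 100% = positive control rescue; higher means more ATP so stronger rescue from cytokine killing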
# MPTP block: inhibitors of mitochondrial permeability transition pore; inhibition, % at 10 µM; 1.4% of 360,000 active; isolated mouse mitochondria, Ca2+ swelling absorbance, 30 min;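 active = inhibition of 50% or more, scaled per plate between neutral and stimulator controls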;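 note: 0% = DMSO wells given calcium and 100% = 1 mM EGTA wells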
# Mdm2 MdmX PPI: human Mdm2/MdmX binding inhibition. AID 485346. SaOS-2 split-luciferase Mdm2/MdmX complementation, luminescence. inhibition, % at 8 µM. 3% of 330,000 active;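 active = inhibition of at least 50% at 8 µM in the primary screen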
# Calb FLC: affects C. albicans growth with fluconazole; C. albicans CaCi-2 (fluconazole-resistant clinical isolate) + fluconazole, Alamar Blue growth, 48 h; growth inhibition, % (test concentration not listed); 0.57% of 300,000 active; AID 1979;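 active = growth inhibition above about 58% in most replicates, limit read from the data, passing the limit was not always enough; inconclusive = exactly half the replicates above a set limit; inactive = most replicates below a set limit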;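 note: all wells also contain fluconazole at 8 µg/ml as a sub-toxic cotreatment; 0% = median of DMSO wells and 100% = median of geldanamycin control wells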
# CSC inhib: cancer stem cell inhibition; AID 2717; cancer stem cell-like cells viability, luminescence; inhibition, % at 7.5 µM; 1.1% of 300,000 active; in the data active = inhibition above about 75%; inconclusive = no clear call, values can overlap the other calls; tested in HMLE shEcad cells
# Mdm2 MdmX conf: human Mdm2/MdmX binding inhibition, confirmed; shares compounds with Mdm2 MdmX PPI; luminescent assay; inhibition, % at 8 µM; 55% of 10,000 active; AID 489028; in the data active = inhibition above about 40%
# FLuc counter: counter-screen for Mdm2/MdmX inhibitors: full-length luciferase; SaOS-2 full-length luciferase counterscreen, luminescence; shares compounds with Mdm2 MdmX PPI; 77% of 6,200 active; inhibition, % at 8 µM;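 active = mean inhibition at 8 µM reaching about 37%, which flags the compound as non-specific, limit read from the data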;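 note: p53-null SaOS-2 cells with luciferase driven by a doxycycline-inducible promoter; compound on cells about two nights before reading with doxycycline added after day one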
# MPTP counter: membrane potential counter-screen of mitochondrial pore inhibitors | shares compounds with MPTP block | isolated mitochondria, Rhodamine 123 fluorescence | AID 624504 | 78% of 5,000 active | inhibition, % at 10 µM; in the data active = inhibition above about 22%;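 note: 0% = DMSO vehicle and 100% = positive control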
# MPTP abs DR: dose response confirmation of mitochondrial permeability transition pore inhibitors | shares compounds with MPTP block | isolated mitochondria swelling, absorbance | IC50, µM | 58% of 780 active | AID 651561; in the data active = IC50 below about 20 µM
# MPTP cs DR: active in counter-screen for permeability transition pore inhibitors; IC50, µM; isolated mitochondria counterscreen, fluorescence read-out; shares compounds with MPTP block; 49% of 780 active; AID 651564; in the data active = IC50 below about 80 µM
# Starred values were filed as active, the others as inactive; i = inactive; ? = inconclusive; · = no result given; ! = not active in a repeat. This is a sample that favours compounds with a hit; in the whole collection about 4.8% have one here.
SMILES,Beta cell apopt,MPTP block,Mdm2 MdmX PPI,Calb FLC,CSC inhib,Mdm2 MdmX conf,FLuc counter,MPTP counter,others
O=C(NC(=S)NNC(=O)c1ccccc1O)c1cccs1,5.4,-2.0,31.6,16.4,·,·,·,·,
CCC(C)Sc1ccc(-c2nc3cc(C)ccn3c2NC2CCCCC2)cc1 (configuration not stated),·,56.0*!,85.2*,·,·,-42.0,·,100.6*,
CN(C)S(=O)(=O)c1ccc2c(c1)nc(CCC(=O)NCCc1ccc(Cl)cc1)n2C,-4.4,-0.7,0.6,0.5,-10.6,·,·,·,
CC1(C)CC(=O)C2=C(C1)N=C1c3ccccc3C(=O)C1C2c1ccc(Cl)cc1 (configuration not stated),1.4,98.5*,56.3*,65.2,27.4,13.7,·,4.0,
Cc1cc(-c2ccc(C)c(S(=O)(=O)NCC3CCN(Cc4ccc(F)cc4)CC3)c2)on1,5.9,0.3,29.9,1.5,·,·,·,·,
CC1CN(S(=O)(=O)c2ccc(NC(=O)c3cc(-c4ccccc4O)n[nH]3)cc2)CC(C)O1 (configuration not stated),8.4,79.4*,58.0*,53.1,40.3,32.1,·,71.5*,
C=CCOC(=O)C1=C(C)NC(SCC(=O)Nc2ccc(C)c(Cl)c2)=C(C#N)C1c1ccco1 (configuration not stated),4.8,71.8*,63.0*,1.2,-2.5,50.6*,46.4*,76.8*,
CCN1/C(=C/c2ccc3cc(C)ccc3[n+]2CC)Sc2ccc3sccc3c21,140.4*,80.4*,100.5*,101.1*,49.3,87.1*,16.5,87.0*,
N#Cc1c(NC(=O)c2ccccc2)sc2c1CCCCC2,13.1,12.0,-218.1,-2.3,21.2,·,·,·,
Cc1cc(N2CCC(C)CC2)nc(NCc2ccccc2)n1,100.7*,90.9*,79.9*,34.1,36.6,51.5*,39.5*,111.1*,
CCOC(=O)c1c(-n2cnnn2)sc2c1CCCC2,-1.3,0.4,-5.3,1.9,-12.5,·,·,·,
CNC(=O)c1ccc(Nc2nnc(-c3ccc(C(N)=O)cc3)c3ccccc23)cc1,-7.2,-0.4,1.2,-2.4,-12.5,·,·,·,
Cn1nc([N+](=O)[O-])c2c(-c3nc4ccccc4s3)c(N)n(C3CCCCC3)c2c1=O,-4.0,71.5*,51.3*,-17.0,23.8,6.0,·,6.2,MPTP abs DR=i;MPTP cs DR=43.3*
COc1ccc(NC(=O)c2cc(-c3cc(C)cc(F)c3)n[nH]2)cc1OC,·,2.9,·,·,·,·,·,·,
CC(C)(C)c1ccc(C(=O)N2CCC2(C)C(=O)Nc2ccc3nc[nH]c3c2)cc1 (configuration not stated),·,1.8,·,·,·,·,·,·,
CCOC(=O)C1=C(C)N=C2c3ccccc3C(=O)C2C1c1ccc(Cl)cc1 (configuration not stated),-12.8,66.1*,50.9*,-0.6,25.0,23.9,·,44.7*,
COc1ccc(-c2[nH]ncc2CN2CCC(OCc3ccccn3)CC2)c(F)c1,0.1,1.4,8.6,2.2,-26.6,·,·,·,
Cc1cc(Nc2ccc(Cl)cc2)nc(NCc2ccccc2)n1,15.8,53.4*,63.1*,?,39.1,41.6*,74.9*,31.4*,
COc1cccc(C2=Cc3ccc(F)cc3C(CC(C)=O)N2c2ccc(C#CC3(O)CCCCC3)cc2)c1 (configuration not stated),·,2.2,·,·,·,·,·,·,
COc1ccc(CCNc2ccc(C(=O)O)cc2[N+](=O)[O-])cc1OC,1.5,0.7,-10.1,-1.6,-10.0,·,·,·,
O=C(NCc1ccc(F)cc1)C(c1ccccc1)c1ccccc1,-4.6,-0.6,-8.5,-2.4,14.4,·,·,·,
CCCCCn1c(N)c(-c2nc3ccccc3s2)c2c([N+](=O)[O-])nn(CC)c(=O)c21,-5.6,96.6*,92.2*,-1.6,30.7,-17.1,·,2.1,MPTP abs DR=11*;MPTP cs DR=<2.5*
NC(=O)C1=C(N=C2CCCCC2)CCCC1,·,1.0,·,·,·,·,·,·,
O=C(c1ccc(S(=O)(=O)c2ccc(F)cc2)c([N+](=O)[O-])c1)N1CCCCCC1,41.4,78.3*,56.3*,6.9,32.6,31.1,30.1,67.8*,
Cc1ccc(NC(=O)c2cc(C)nc3ccccc23)cc1,-0.4,0.2,9.5,-3.7,0.1,·,·,·,
SMILES,Beta cell apopt,MPTP block,Mdm2 MdmX PPI,Calb FLC,CSC inhib,Mdm2 MdmX conf,FLuc counter,MPTP counter,others
COc1ccc(C)cc1Nc1n[n+](-c2ccccc2)c(-c2c(OC)ccc3ccccc23)s1,124.2*,99.5*,91.6*,·,86.8*,62.3*,29.0,104.6*,
Clc1ccc(Nc2ncnc3ccc(Br)cc23)cc1,20.5,86.6*,77.3*,-30.1,?,60.8*,36.9*,87.4*,
OCCN1CCN(CCCN2c3ccccc3Sc3ccc(C(F)(F)F)cc32)CC1,11.4,86.0*,60.5*,·,85.5*,26.6,·,-18.1,
O=C(NC1CCCCC1)OC1CC2CC1[C@H]1CCCCN1C2=O (some centres not stated),·,-3.4,·,·,·,·,·,·,
CC(=O)Nc1ccc(-c2ccnc3c2CC(C)(C(=O)Nc2cccc(OC(F)(F)F)c2)O3)cc1 (configuration not stated),·,-0.4,·,·,·,·,·,·,
O=C(NCc1ccccc1)c1ccc(NC(=O)C2CCCO2)cc1 (configuration not stated),2.6,-0.7,4.8,6.1,-8.4,·,·,·,
COc1ccc(NC(=O)[C@H](C)NC(=O)C2CCN(S(=O)(=O)c3ccc(OC)cc3)CC2)cc1,·,-1.3,22.5,-2.3,-9.4,·,·,·,
CCN(CC)c1ccc(CNc2nc3ccccc3n2CCN2CCCCC2)cc1,87.8*,64.1*,89.0*,-27.1,78.3*,48.5*,76.6*,95.9*,
Clc1cccc(Nc2ncnc3ccc(Br)cc23)c1,19.1,90.7*,73.5*,17.2,57.8,43.4*,35.6,73.5*,
N=c1c(-c2nc3ccccc3[nH]2)cc(C(=O)c2cccs2)nn1-c1ccccc1,-5.8,90.8*,56.0*,-2.8,-13.5,39.7,58.7*,38.5*,
Fc1ccc2[nH]c3c(N4CCc5ccccc5C4)ncnc3c2c1,127.3*,88.8*,56.9*,-18.1,?,34.5,·,82.9*,
CCSCCc1nnc(NC(=O)Nc2cccc(C(F)(F)F)c2)s1,118.9*,79.5*,94.9*,-8.9,27.4,95.2*,49.6*,72.6*,
Oc1c(Br)cc(Br)c2cccnc12,·,-0.1,·,·,·,·,·,·,
CCCCNc1cc(C)nc(NCc2ccccc2)n1,103.8*,103.6*,67.4*,-3.8,38.4,60.0*,38.9*,131.5*,
CC(C)[C@]1(c2ccccc2)ON(c2ccccc2C(F)(F)F)C1=O,1.5,·,39.9,·,-19.8,·,·,·,
Cc1cccc(NC(=O)CNC(=O)COc2cccnc2[N+](=O)[O-])c1C,0.9,1.0,5.5,·,-6.8,·,·,·,
O=C(/C=C/c1ccccc1)NC(NC(=S)Nc1ccc(Cl)cc1)C(Cl)(Cl)Cl (configuration not stated),46.3,98.7*,60.0*,-8.8,35.1,62.1*,23.7,58.0*,

# Assay outcomes deposited in PubChem by several laboratories.
